Measured values from PubChem BioAssay (Tox21).
Results filed as inconclusive are left out. The source made the active and inactive calls. Calls follow the shape of the full dose curve.

Assay: qHTS assay to identify small molecule agonists or antagonists of the thyroid stimulating hormone receptor (TSHR) signaling pathway - wild type cell line counter screen (AID 1259384)
Settings: HEK293 wild type, cAMP HTRF counter-screen; series mostly up to 92.4 µM
In short: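 Counter screen in untransfected Hek293: compounds (15-point titration, triplicate) plus phosphodiesterase inhibitor Ro20-1724 added after 18 h plating; 30 min RT. Intracellular cAMP via competitive d2/cryptate immunoassay, 1 h incubation.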
With `CCOC(=O)Nc1ccc(NCc2ccc(F)cc2)nc1N` the outcome was “inactive”.
For `CCCCC(CC)COC(=O)c1ccccc1O` (configuration not stated), the outcome was “inactive”.
For `O=C1NC(=O)[C@@]2(CCOc3ccc(F)cc32)N1`, the outcome was “inactive”.
In the case of `NC(=O)Nc1ccccc1`, the outcome is reported as “inactive”.
For `CC/C=C\CC/C=C/C(OCC)OCC`, the outcome was “inactive”.
With `CCO/C([O-])=N/c1c[n+](N2CCOCC2)no1` the outcome was “inactive”.
In the case of `CC/C=C\CCOC(C)=O`, the outcome is reported as “inactive”.
With `CC(C)=CCCC(C)CC(=O)O` (configuration not stated) the outcome was “inactive”.
With `COC(C)(C)CCCC(C)CC=O` (configuration not stated) the outcome was “inactive”.
With `O=c1[nH]c(=O)n([C@H]2C[C@H](O)[C@@H](CO)O2)cc1I` the outcome was “inactive”.
In the case of `CCCCOCCOCCOCCCC`, the outcome is reported as “inactive”.
For `CC(C)CCCC(C)N` (configuration not stated), the outcome was “inactive”.
In the case of `O=c1n(CCO)c(=O)n(CCO)c(=O)n1CCO`, the outcome is reported as “inactive”.
For `CCCCCCCCCCCCCCCCC`, the outcome was “inactive”.
In the case of `CCC(=O)OC(C)c1ccccc1` (configuration not stated), the outcome is reported as “inactive”.
In the case of `Nc1c[n+](N2CCOCC2)no1`, the outcome is reported as “inactive”.
With `CC(C)NCC(O)c1ccc(NS(C)(=O)=O)cc1` (configuration not stated) the outcome was “inactive”.
In the case of `CC1(C)CO[C@@H](CC(=O)O)CN1`, the outcome is reported as “inactive”.
In the case of `O=C1CCCCCCCCCCCN1`, the outcome is reported as “inactive”.
For `CCCN(CCC)CCc1cccc2c1CC(=O)N2`, the outcome was “inactive”.
With `CCOC(=O)C(=O)OCC` the outcome was “inactive”.
In the case of `CCOC(=O)c1cccc(N)c1`, the outcome is reported as “inactive”.
In the case of `COc1cc(C(=O)N2CCCCCCC2)cc(OC)c1OC`, the outcome is reported as “inactive”.
With `Cc1cc2c(cc1S(N)(=O)=O)S(=O)(=O)CCC2` the outcome was “inactive”.
With `C[C@H](NC(CCc1ccccc1)C(=O)O)C(=O)N1CCC[C@H]1C(=O)O` (some centres not stated) the outcome was “inactive”.
With `COc1ccccc1OCC(O)CN1CCN(CC(=O)Nc2c(C)cccc2C)CC1` (configuration not stated) the outcome was “inactive”.
With `CN1CCC(=C2c3ccccc3CC(=O)c3sccc32)CC1` the outcome was “inactive”.
